Measurements: ChEMBL document CHEMBL3988442, “University of Dundee, Small-Polar-MMV Screening Library” (2021)
The whole screen tested about 66,000 compounds, of which about 960 (1.5%) showed an effect of 50% or more. Many of the other results were omitted from the sample, so strong results are more common in it than they were.

Test system: Trypanosoma brucei
Assay: Trypanosoma brucei 72 hour study
Assay type: functional, organism-based
Set-up: scale not given: in the data most compounds retested in dose-response had high values

Question: Which “Percent Effect” value (30.3 µM, […]) does the source give for `CCc1cc(CN2CCCCC2c2ccc(F)cc2)on1` (configuration not stated) here?
Answer: The value was -64.98%.

Question: Which “Percent Effect” value (30 µM, 30.03 µM) does the source give for `CCS(=O)(=O)c1ccccc1N1CCC(NC(=O)c2ccc[nH]2)CC1` here?
Answer: Its value is 54.24%.

Question: How did the “Percent Effect” value (30.3 µM, […]) turn out when `CCc1ccc(-c2cc(C(F)(F)F)nc(N3CCC(N)CC3)n2)cc1` was run?
Answer: The value was 100.3%.

Question: For `Nc1ncc(-c2ccc(Cl)cc2)c(C2CCCNC2)n1` (configuration not stated), which “Percent Effect” value (30.3 µM, […]) is on record?
Answer: Its value is 28.09%.

Question: With `COc1cc(C)c(S(=O)(=O)NCc2cccnc2N(C)C)c(C)c1` as the compound, how does the “Percent Effect” value (30.3 µM, […]) read?
Answer: The value was 6.422%.

Question: `CS(=O)(=O)NCC1CCCN(C(=O)c2cc3ccccc3o2)C1` (configuration not stated) was tested. Which “Percent Effect” value (30.3 µM, […]) did it give?
Answer: The value was 1.962%.

Question: `O=C(O)C1CCCN1c1nc(-c2ccc(Cl)c(Cl)c2)cc(C(F)(F)F)n1` (configuration not stated) was tested. Which “Percent Effect” value (30 µM, 30.03 µM) did it give?
Answer: The value was -7.275%.

Question: For `Cl.O=C(c1cc2c(s1)CCCC2)N1CCc2nc(C3CCCN3)ncc2C1` (configuration not stated), which “Percent Effect” value (30.3 µM, […]) is on record?
Answer: The value was 6.632%.

Question: For `COC1CCN(C(=O)Cc2csc(-c3ccccc3)n2)CC1`, which “Percent Effect” value (30.3 µM, […]) is on record?
Answer: Its value is 99.67%.

Question: `CCCC(=O)N(C)Cc1nc(N2CCCC2)ncc1-c1ccncc1.Cl` was tested. Which “Percent Effect” value (30.3 µM, […]) did it give?
Answer: The value was 24.09%.

Question: `O=C(c1cc2cc(I)ccc2[nH]1)N1CCC(Nc2cccnn2)CC1` was tested. Which “Percent Effect” value (30.3 µM, […]) did it give?
Answer: The value was 85.16%.

Question: With `COc1cccc(N2CCN(CC(O)c3cc(C)sc3C)CC2)c1` (configuration not stated) as the compound, how does the “Percent Effect” value (30.3 µM, […]) read?
Answer: The value was 80.96%.

Question: With `COc1ccnc(NC(=O)c2cscc2C)c1` as the compound, how does the “Percent Effect” value (30 µM, 30.03 µM) read?
Answer: The value was 88.82%.

Question: How did the “Percent Effect” value (30.3 µM, […]) turn out when `CC(=O)N1CCN(C(=O)c2cnc(OC(C)C)c(Cl)c2)CC1` was run?
Answer: The value was -3.997%.

Question: For `COc1ccc(NC(=O)c2cnc(N(C)C3CCCCC3)nc2N)cc1`, which “Percent Effect” value (30.3 µM, […]) is on record?
Answer: The value was 61%.

Question: How did the “Percent Effect” value (30.3 µM, […]) turn out when `COc1cc(N2CCC3(CCCN(Cc4ccccn4)C3)C2)ncn1.O=C(O)C(F)(F)F` (configuration not stated) was run?
Answer: Its value is -81.3%.

Question: For `Cn1nc(C2CNCCO2)cc1CCOc1ccc(C(F)(F)F)cc1` (configuration not stated), which “Percent Effect” value (30.3 µM, […]) is on record?
Answer: The value was 20.05%.

Question: How did the “Percent Effect” value (30 µM, 30.03 µM) turn out when `COc1cc(Cc2nc3c([nH]2)CC(C)(C)CNC3=O)cc(OC)c1` was run?
Answer: The value was -74.64%.

Question: Which “Percent Effect” value (30.3 µM, […]) does the source give for `Cc1nc(-c2ccc(F)c(F)c2)cc(C2CCNCC2)n1.Cl` here?
Answer: Its value is 101.1%.

Question: How did the “Percent Effect” value (30.3 µM, […]) turn out when `CCn1ccnc1CN1CCCC1C(=O)Nc1nccs1` (configuration not stated) was run?
Answer: The value was 4.608%.

Question: With `COc1cccc(O[C@H]2CCN(c3nc(C)cc(C)n3)CC[C@@H]2O)c1` as the compound, how does the “Percent Effect” value (30.3 µM, […]) read?
Answer: Its value is -10.89%.

Question: `Cc1nc(NC(=O)C2CCCN(C(N)=O)C2)sc1-c1ccccc1` (configuration not stated) was tested. Which “Percent Effect” value (30 µM, 30.03 µM) did it give?
Answer: Its value is 57.12%.

Question: Which “Percent Effect” value (30.3 µM, […]) does the source give for `CCSc1cncc(N2CCC(C(=O)NC(C)C(C)C)CC2)n1` (configuration not stated) here?
Answer: Its value is 8.608%.

Question: `COCCNC(=O)c1cc2c(s1)CCN2C(=O)c1ccccc1` was tested. Which “Percent Effect” value (30 µM, 30.03 µM) did it give?
Answer: Its value is 61.44%.

Question: How did the “Percent Effect” value (30.3 µM, […]) turn out when `COc1cccc(-c2noc(C3CCN(Cc4ccccc4C)C3)n2)c1.Cl` (configuration not stated) was run?
Answer: Its value is -12.24%.

Question: `Cc1nn(CCO)c(C)c1-c1cc(C(C)(C)C)nc(N)c1C#N` was tested. Which “Percent Effect” value (30.3 µM, […]) did it give?
Answer: Its value is 0.04143%.

Question: For `CNc1ncc(-c2ccc(NC(=O)[C@@H]3CCCCN3)cc2)cn1`, which “Percent Effect” value (30.3 µM, […]) is on record?
Answer: The value was 7.595%.

Question: How did the “Percent Effect” value (30 µM, 30.03 µM) turn out when `Cc1ccsc1C(=O)N1CCC2(CC(C(=O)N(C)C(C)C)=NO2)C1` (configuration not stated) was run?
Answer: Its value is -54.71%.

Question: How did the “Percent Effect” value (30 µM, 30.03 µM) turn out when `CN(C)c1nc(N)nc(CN2CCCC2c2cccs2)n1` (configuration not stated) was run?
Answer: The value was -6.91%.

Question: With `Cc1ncccc1OC1(C(=O)NCCNc2ccccc2)CCNCC1` as the compound, how does the “Percent Effect” value (30.3 µM, […]) read?
Answer: Its value is 0.199%.

Question: How did the “Percent Effect” value (30 µM, 30.03 µM) turn out when `Cc1ccc(C(=O)N2C[C@H]3CCC[C@@]3(COc3ccccn3)C2)nc1.O=C(O)C(F)(F)F.O=C(O)C(F)(F)F` was run?
Answer: The value was 43.42%.

Question: `CCOc1cc(CNC(=O)c2cnn(CC)c2C(F)(F)F)ccn1` was tested. Which “Percent Effect” value (30 µM, 30.03 µM) did it give?
Answer: Its value is 1.219%.

Question: Which “Percent Effect” value (30.3 µM, […]) does the source give for `Cc1nc(C)c(C(=O)N2CCc3nc4c(C)csc4c(=O)n3CC2)s1.Cl` here?
Answer: Its value is -52.81%.

Question: With `CC[C@@H](CO)Nc1nccc(-c2c[nH]c3cc(C(=O)OC)ccc23)n1` as the compound, how does the “Percent Effect” value (30.3 µM, […]) read?
Answer: Its value is 72.65%.

Question: `Cc1nnc2ccc(N3CCC(C(=O)Nc4nccs4)CC3)nn12` was tested. Which “Percent Effect” value (30 µM, 30.03 µM) did it give?
Answer: Its value is 0.472%.

Question: Which “Percent Effect” value (30.3 µM, […]) does the source give for `COc1cccc(-c2cc(NCC(=O)O)nc3[nH]ccc23)n1` here?
Answer: The value was -16.38%.

Question: With `COc1ccnc(NC(=O)c2ccsc2)c1` as the compound, how does the “Percent Effect” value (30 µM, 30.03 µM) read?
Answer: Its value is 14.39%.

Question: With `Cn1cccc1C(O)CNS(=O)(=O)c1ccccc1F` (configuration not stated) as the compound, how does the “Percent Effect” value (30.3 µM, […]) read?
Answer: The value was 21.76%.

Question: Which “Percent Effect” value (30 µM, 30.03 µM) does the source give for `N#Cc1c2n(c3c(=O)[nH]cnc13)CCCC2` here?
Answer: The value was -59.85%.

Question: With `CN(C)C(=O)N1CCC2(CC1)CCN(Cc1ccccn1)C2=O.O=C(O)C(F)(F)F` as the compound, how does the “Percent Effect” value (30 µM, 30.03 µM) read?
Answer: Its value is 7.411%.

Question: For `Cl.Cl.Cn1nc(C2CNCCO2)cc1CCOc1ccc(Cl)cc1` (configuration not stated), which “Percent Effect” value (30.3 µM, […]) is on record?
Answer: Its value is 53.46%.

Question: With `Cc1cccc(CN2CCC3(CC2)NC(=O)C[C@H]3c2cnn(C)c2)n1.O=C(O)C(F)(F)F` as the compound, how does the “Percent Effect” value (30.3 µM, […]) read?
Answer: The value was -5.843%.

Question: Which “Percent Effect” value (30.3 µM, […]) does the source give for `COCC(=O)N1CCCCC1c1nc(N(C)C)ncc1-c1cc(C)no1` (configuration not stated) here?
Answer: Its value is -6.324%.

Question: With `Cc1nc(CN2CCC3(CCN(c4cnn(C)c4)C3=O)C2)cs1.O=C(O)C(F)(F)F` (configuration not stated) as the compound, how does the “Percent Effect” value (30.3 µM, […]) read?
Answer: Its value is -7.553%.

Question: Which “Percent Effect” value (30 µM, 30.03 µM) does the source give for `COc1cc(OC)c(C2Nc3cc(Cl)ccc3C3=NCCN32)cc1OC` (configuration not stated) here?
Answer: Its value is 4.882%.

Question: How did the “Percent Effect” value (30.3 µM, […]) turn out when `CN(C)C(=O)N1CC2(CCNCC2)c2cc(Cl)ccc21.Cl` was run?
Answer: The value was -10.23%.

Question: How did the “Percent Effect” value (30.3 µM, […]) turn out when `CCOC(=O)C1CC2(CCCCC2)N2CCC(=O)N12` (configuration not stated) was run?
Answer: Its value is -30.31%.

Question: Which “Percent Effect” value (30.3 µM, […]) does the source give for `COc1cccc(-c2cc(NCCO)nc3[nH]ccc23)n1` here?
Answer: The value was -6.078%.

Question: With `CN1C[C@@H]2CC[C@H](CC1=O)N2C(=O)c1ccc(-c2ccccc2)[nH]c1=O` as the compound, how does the “Percent Effect” value (30.3 µM, […]) read?
Answer: The value was 2.014%.

Question: For `Cc1ccc(C)c(NC(=O)N2C[C@H](N(C)C)C[C@H]2CO)c1`, which “Percent Effect” value (30 µM, 30.03 µM) is on record?
Answer: Its value is -61.25%.

Question: `Cc1ncsc1CN1C[C@@H]2COC[C@]2(C(=O)NCC2CC2)C1.O=C(O)C(F)(F)F` was tested. Which “Percent Effect” value (30 µM, 30.03 µM) did it give?
Answer: Its value is -10.84%.

Question: Which “Percent Effect” value (30.3 µM, […]) does the source give for `Cc1nc(CN2CCCC(CCc3ccccc3C(F)(F)F)C2)no1` (configuration not stated) here?
Answer: Its value is 87.44%.
